From the supplement of paper PMC6555819 come the findings set out here.

Experiment in all cases: PBM binding z-score (relative to random genomic background probes); higher = stronger binding; sequences stand for … in GC…GCGATTGACAGCGTAGAATGAAGG
Assay [1] relates to PPARg:RXRa DBDmut IVT, anti-RXR (DBD mutation: RXRa K156A/R161A, NR concentration 270 nM, RXRa partner concentration 90 nM). An outline of the steps:
(§1)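 Custom Agilent 4×180K protein-binding microarrays carried double-stranded probes. Their 34-nt variable regions held direct-repeat seeds, single-nucleotide variants, half-site ablations and random human genomic background sequences. Arrays were incubated 1 h with ligand-free nuclear receptor dimers in PBS pH 7.4, 2% milk, 0.02% Triton X-100, 1 mM DTT, 0.2 mg/mL BSA and 0.4 mg/ml salmon testes DNA. Antibodies against each partner (one per run) detected binding, and scanned fluorescence was regression-normalized. Binding z-scores use random background probes as reference.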

The subject of assay [2] is PPARg:RXRa IVT, anti-PPARg (NR concentration 270 nM, RXRa partner concentration 90 nM). The procedure, abridged: as §1
Assay [3] concerns PPARg DBDmut:RXRa IVT, anti-PPARg (DBD mutation: PPARg1 K132A/R137A, NR concentration 270 nM, RXRa partner concentration 90 nM). The procedure, abridged:
as §1

The test system of assay [4] is PPARg DBDmut IVT, anti-PPARg (DBD mutation: PPARg1 K132A/R137A, NR concentration 270 nM). An outline of the steps: as §1
The subject of assay [5] is PPARg homodimer (NR concentration 180 nM). An outline of the steps:
as §1

The test system of assay [6] is PXR:RXRa (NR concentration 270 nM, RXRa partner concentration 90 nM). The procedure, abridged: as §1
Assay [7] deals with PXR homodimer (NR concentration 270 nM). An outline of the steps:
as §1

Assay [8] deals with RARa:RXR (NR concentration 270 nM, RXRa partner concentration 90 nM). The procedure, abridged:
as §1

The subject of assay [9] is RARa homodimer (NR concentration 270 nM). The procedure, abridged: as §1
The test system of assay [10] is RARb:RXRa (NR concentration 270 nM, RXRa partner concentration 90 nM). An outline of the steps: as §1

As to AGAATGAGGTTATTAATATCAGGGAATTGCGGTC, the PBM binding z-score in [1] was 2.96; in [2], 2.52; in assay [3] it was 1.52; in [4], 0.456; in [5] it was 0.953; in [6] it was 1.27. Moreover, the PBM binding z-score stood at 0.447 in assay [7], 1.32 in [8], 0.74 in assay [9] and 1.18 in [10].

Turning to CGAACGAGGGCATTAGTTGATAGCAAATGCCGAT, the PBM binding z-score is 2.78 in [1]; 1.35 in assay [2]; -1.12 in assay [3]; -0.313 in [4]; -0.0468 in [5]; 0.174 in assay [6]. For the same sequence, the PBM binding z-score in assay [7] is 0.377; in [8], 0.239; in assay [9], -0.278; in [10] it was 1.51.

Regarding ATCTCTAGGTAACAAGTTCAGTGAGAGAGAGGAC, the PBM binding z-score amounted to 3.21 in assay [1]; 3.22 in [2]; 1.3 in assay [3]; 1.5 in assay [4]; 1.39 in assay [5]; 1.73 in assay [6]. Moreover, the PBM binding z-score in assay [7] came out at 1.77; in assay [8] it was 0.827; in [9], 1.3; in assay [10], 1.75.

As for TAGCCTAGGTCCTGCGGGCCAGTATAGTGTCGGC, the PBM binding z-score in [1] was -1.61; in assay [2] it was -0.181; in assay [3] it was -1.11; in assay [4] it was -0.969; in [5] it was -1.72; in assay [6], -0.971. Moreover, the PBM binding z-score in assay [7] is -1.03; in assay [8], -0.898; in assay [9] it was -1.52; in assay [10], -0.954.

With GCTTACGGATCAAAGGTTATAGCATGAATAGAAT, the PBM binding z-score in assay [1] was -0.119; in assay [2], 1.82; in assay [3], 0.708; in [4], 0.266; in assay [5], 0.616; in assay [6] it was 2.38. The PBM binding z-score in assay [7] was -0.00589; in [8], 3.61; in assay [9], 0.0862; in [10] it was 1.42.

Turning to ACAGTCAGGTGATGAAGGTAACTCAGGCTATCAT, the PBM binding z-score in [1] was 0.347; in assay [2], 0.415; in assay [3] it was 0.348; in assay [4], 0.294; in [5], 0.022; in [6], -0.36. Also, the PBM binding z-score in assay [7] was -0.211; in [8], 0.136; in assay [9], -0.284; in assay [10], 0.503.

With TCGACTAGGTTACCAATGGGGCATTCAGCTTTCT, the PBM binding z-score in [1] was 4.11; in [2], 2.87; in assay [3], 0.333; in assay [4], 0.263; in assay [5] it was 0.845; in assay [6], 0.199. The PBM binding z-score in assay [7] was -0.246; in [8], 0.659; in assay [9], -0.05; in assay [10], 1.18.

As for TCATATAGGTACATGCTAGGTGAAAGTCCGATCT, the PBM binding z-score in [1] worked out at 2.58; in assay [2], 1.73; in assay [3], 0.847; in assay [4], 1.54; in [5], 0.444; in assay [6] it was 0.528. For the same sequence, the PBM binding z-score amounted to 0.248 in [7], 0.868 in assay [8], 0.997 in assay [9] and 0.432 in assay [10].

Regarding ACTAGTTGGTGAGCTGAGGTCACACACAATTCGG, the PBM binding z-score turned out to be 0.913 in assay [1]; 1.97 in assay [2]; 0.121 in assay [3]; 0.0784 in assay [4]; 2.24 in [5]; 4.76 in assay [6]. In addition, the PBM binding z-score in assay [7] was 1.9; in [8] it was 4.65; in assay [9], 0.439; in [10], 2.98.

With ATCGAAAGGTCGAACGTGAGTATACCCACCCGAA, the PBM binding z-score in assay [1] was determined as 0.292; in [2], 1.49; in assay [3] it was 1.19; in assay [4], 0.459; in [5], 1.65; in assay [6] it was 2.61. Besides, the PBM binding z-score in [7] worked out at 0.229; in [8], 2.83; in assay [9], 0.171; in assay [10] it was 3.75.

TTACCAAGGTGAGCTGAGGTGGTTGATCCAACTC: the PBM binding z-score in [1] was 0.594; in assay [2], 1.48; in [3], -0.51; in assay [4], -0.991; in assay [5], -0.428; in assay [6] it was 0.478. Further, the PBM binding z-score was -0.709 in [7], 1.53 in [8], -0.848 in [9] and 0.757 in [10].

For ACTTACGGGTCAACGAGGTTACAGCACGCGTATA, the PBM binding z-score in [1] came out at 3.63; in assay [2], 4.61; in assay [3], 3.52; in assay [4] it was 1.44; in [5], 2.75; in assay [6], 5.25. Moreover, the PBM binding z-score in assay [7] was 2.74; in assay [8], 5.23; in assay [9], 1.58; in assay [10] it was 4.44.
